Assays:
[1] = biological target: NKX3-2 (Homo sapiens, UniProt P78367 192-278, P234S); assay: PBM; 200 nM protein, PBS; conditions: dsDNA, one strand shown
[2] = biological target: NKX3-2 (Homo sapiens, UniProt P78367 192-278); assay: PBM; 200 nM protein, PBS; conditions: dsDNA, one strand shown
Sequence of NKX3-2 (Homo sapiens, UniProt P78367 192-278) (P78367 192-278): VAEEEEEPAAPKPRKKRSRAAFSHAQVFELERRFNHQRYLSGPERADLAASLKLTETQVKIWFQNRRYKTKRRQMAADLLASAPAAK

Sequence of NKX3-2 (Homo sapiens, UniProt P78367 192-278, P234S) (P78367 192-278 P234S): as the sequence (P78367 192-278) above, with P43S counted along it

Sequence | binding signal [1] | binding signal [2]
AGTGCACT | 12.3 upbm affinity estimate (log intensity, higher = more binding, comparable within an allelic series) | 12.6 upbm affinity estimate (log intensity, higher = more binding, comparable within an allelic series)
AGAAGTGG | 12.5 upbm affinity estimate (log intensity, higher = more binding, comparable within an allelic series) | 12.7 upbm affinity estimate (log intensity, higher = more binding, comparable within an allelic series)
CCACTTCG | 12.8 upbm affinity estimate (log intensity, higher = more binding, comparable within an allelic series) | 12.9 upbm affinity estimate (log intensity, higher = more binding, comparable within an allelic series)
GAAGTGTC | 12.2 upbm affinity estimate (log intensity, higher = more binding, comparable within an allelic series) | 12.3 upbm affinity estimate (log intensity, higher = more binding, comparable within an allelic series)
CCACTTCC | 12.6 upbm affinity estimate (log intensity, higher = more binding, comparable within an allelic series) | 12.7 upbm affinity estimate (log intensity, higher = more binding, comparable within an allelic series)
GGCACTCA | 12.5 upbm affinity estimate (log intensity, higher = more binding, comparable within an allelic series) | 12.6 upbm affinity estimate (log intensity, higher = more binding, comparable within an allelic series)
ACCAGGCT | 10.6 upbm affinity estimate (log intensity, higher = more binding, comparable within an allelic series) | 10.6 upbm affinity estimate (log intensity, higher = more binding, comparable within an allelic series)
CGGTGAGC | 10.6 upbm affinity estimate (log intensity, higher = more binding, comparable within an allelic series) | 10.7 upbm affinity estimate (log intensity, higher = more binding, comparable within an allelic series)
ACCTCTTG | 11.6 upbm affinity estimate (log intensity, higher = more binding, comparable within an allelic series) | 11.7 upbm affinity estimate (log intensity, higher = more binding, comparable within an allelic series)
GGCCTCAC | 10.5 upbm affinity estimate (log intensity, higher = more binding, comparable within an allelic series) | 10.6 upbm affinity estimate (log intensity, higher = more binding, comparable within an allelic series)
CACGGGCA | 10.5 upbm affinity estimate (log intensity, higher = more binding, comparable within an allelic series) | 10.6 upbm affinity estimate (log intensity, higher = more binding, comparable within an allelic series)
AAAGTGGC | 12.6 upbm affinity estimate (log intensity, higher = more binding, comparable within an allelic series) | 12.6 upbm affinity estimate (log intensity, higher = more binding, comparable within an allelic series)
CAGGGAAG | 10.5 upbm affinity estimate (log intensity, higher = more binding, comparable within an allelic series) | 10.5 upbm affinity estimate (log intensity, higher = more binding, comparable within an allelic series)
CGGGTCGA | 10.6 upbm affinity estimate (log intensity, higher = more binding, comparable within an allelic series) | 10.6 upbm affinity estimate (log intensity, higher = more binding, comparable within an allelic series)
GAAGTGCC | 12.8 upbm affinity estimate (log intensity, higher = more binding, comparable within an allelic series) | 12.9 upbm affinity estimate (log intensity, higher = more binding, comparable within an allelic series)
ACGGCAGC | 10.6 upbm affinity estimate (log intensity, higher = more binding, comparable within an allelic series) | 10.5 upbm affinity estimate (log intensity, higher = more binding, comparable within an allelic series)
CTGCCGCA | 10.7 upbm affinity estimate (log intensity, higher = more binding, comparable within an allelic series) | 10.6 upbm affinity estimate (log intensity, higher = more binding, comparable within an allelic series)
GGTCAAAC | 10.5 upbm affinity estimate (log intensity, higher = more binding, comparable within an allelic series) | 10.5 upbm affinity estimate (log intensity, higher = more binding, comparable within an allelic series)
CAAAGTGG | 12.8 upbm affinity estimate (log intensity, higher = more binding, comparable within an allelic series) | 12.9 upbm affinity estimate (log intensity, higher = more binding, comparable within an allelic series)

Sequence | binding signal [1] | binding signal [2]
AAGTATAC | 11.6 upbm affinity estimate (log intensity, higher = more binding, comparable within an allelic series) | 11.7 upbm affinity estimate (log intensity, higher = more binding, comparable within an allelic series)
CTGGCAAG | 10.5 upbm affinity estimate (log intensity, higher = more binding, comparable within an allelic series) | 10.5 upbm affinity estimate (log intensity, higher = more binding, comparable within an allelic series)
CCCGAATC | 10.4 upbm affinity estimate (log intensity, higher = more binding, comparable within an allelic series) | 10.4 upbm affinity estimate (log intensity, higher = more binding, comparable within an allelic series)
GGCGCGCA | 10.6 upbm affinity estimate (log intensity, higher = more binding, comparable within an allelic series) | 10.6 upbm affinity estimate (log intensity, higher = more binding, comparable within an allelic series)
GGACCCGA | 10.6 upbm affinity estimate (log intensity, higher = more binding, comparable within an allelic series) | 10.6 upbm affinity estimate (log intensity, higher = more binding, comparable within an allelic series)
CCTATGGC | 10.6 upbm affinity estimate (log intensity, higher = more binding, comparable within an allelic series) | 10.6 upbm affinity estimate (log intensity, higher = more binding, comparable within an allelic series)
CGAGTGCA | 11.7 upbm affinity estimate (log intensity, higher = more binding, comparable within an allelic series) | 11.8 upbm affinity estimate (log intensity, higher = more binding, comparable within an allelic series)
GAGAGTAC | 12 upbm affinity estimate (log intensity, higher = more binding, comparable within an allelic series) | 12.1 upbm affinity estimate (log intensity, higher = more binding, comparable within an allelic series)
CCTGGCCG | 10.5 upbm affinity estimate (log intensity, higher = more binding, comparable within an allelic series) | 10.5 upbm affinity estimate (log intensity, higher = more binding, comparable within an allelic series)
CCTAAGTA | 12.1 upbm affinity estimate (log intensity, higher = more binding, comparable within an allelic series) | 12.1 upbm affinity estimate (log intensity, higher = more binding, comparable within an allelic series)
GCCACTCA | 12.6 upbm affinity estimate (log intensity, higher = more binding, comparable within an allelic series) | 12.7 upbm affinity estimate (log intensity, higher = more binding, comparable within an allelic series)
CACGGACC | 10.6 upbm affinity estimate (log intensity, higher = more binding, comparable within an allelic series) | 10.6 upbm affinity estimate (log intensity, higher = more binding, comparable within an allelic series)
AGGAAAAA | 10.5 upbm affinity estimate (log intensity, higher = more binding, comparable within an allelic series) | 10.6 upbm affinity estimate (log intensity, higher = more binding, comparable within an allelic series)
GACGGGAC | 10.5 upbm affinity estimate (log intensity, higher = more binding, comparable within an allelic series) | 10.5 upbm affinity estimate (log intensity, higher = more binding, comparable within an allelic series)
ACGGTGTC | 10.6 upbm affinity estimate (log intensity, higher = more binding, comparable within an allelic series) | 10.6 upbm affinity estimate (log intensity, higher = more binding, comparable within an allelic series)
CGGTTGAC | 10.5 upbm affinity estimate (log intensity, higher = more binding, comparable within an allelic series) | 10.5 upbm affinity estimate (log intensity, higher = more binding, comparable within an allelic series)
ACGGCGGG | 10.4 upbm affinity estimate (log intensity, higher = more binding, comparable within an allelic series) | 10.4 upbm affinity estimate (log intensity, higher = more binding, comparable within an allelic series)
GAGGCAGC | 10.4 upbm affinity estimate (log intensity, higher = more binding, comparable within an allelic series) | 10.4 upbm affinity estimate (log intensity, higher = more binding, comparable within an allelic series)
AGGCGCCG | 10.5 upbm affinity estimate (log intensity, higher = more binding, comparable within an allelic series) | 10.5 upbm affinity estimate (log intensity, higher = more binding, comparable within an allelic series)

Sequence | binding signal [1] | binding signal [2]
AACGCCGG | 10.6 upbm affinity estimate (log intensity, higher = more binding, comparable within an allelic series) | 10.6 upbm affinity estimate (log intensity, higher = more binding, comparable within an allelic series)
AAGTGCCG | 12.5 upbm affinity estimate (log intensity, higher = more binding, comparable within an allelic series) | 12.6 upbm affinity estimate (log intensity, higher = more binding, comparable within an allelic series)
CAGGTAGC | 10.7 upbm affinity estimate (log intensity, higher = more binding, comparable within an allelic series) | 10.7 upbm affinity estimate (log intensity, higher = more binding, comparable within an allelic series)
CGCTGCGA | 10.5 upbm affinity estimate (log intensity, higher = more binding, comparable within an allelic series) | 10.5 upbm affinity estimate (log intensity, higher = more binding, comparable within an allelic series)
ACCACGGC | 10.5 upbm affinity estimate (log intensity, higher = more binding, comparable within an allelic series) | 10.5 upbm affinity estimate (log intensity, higher = more binding, comparable within an allelic series)
CAAGGGTC | 11.7 upbm affinity estimate (log intensity, higher = more binding, comparable within an allelic series) | 11.8 upbm affinity estimate (log intensity, higher = more binding, comparable within an allelic series)
GTCACTTA | 12.5 upbm affinity estimate (log intensity, higher = more binding, comparable within an allelic series) | 12.6 upbm affinity estimate (log intensity, higher = more binding, comparable within an allelic series)
ACGGGACG | 10.4 upbm affinity estimate (log intensity, higher = more binding, comparable within an allelic series) | 10.4 upbm affinity estimate (log intensity, higher = more binding, comparable within an allelic series)
ATATGAGG | 11.6 upbm affinity estimate (log intensity, higher = more binding, comparable within an allelic series) | 11.6 upbm affinity estimate (log intensity, higher = more binding, comparable within an allelic series)
AATGCGGT | 10.7 upbm affinity estimate (log intensity, higher = more binding, comparable within an allelic series) | 10.8 upbm affinity estimate (log intensity, higher = more binding, comparable within an allelic series)
ACGATCGA | 10.7 upbm affinity estimate (log intensity, higher = more binding, comparable within an allelic series) | 10.7 upbm affinity estimate (log intensity, higher = more binding, comparable within an allelic series)
CCGCGGCA | 10.5 upbm affinity estimate (log intensity, higher = more binding, comparable within an allelic series) | 10.5 upbm affinity estimate (log intensity, higher = more binding, comparable within an allelic series)
GCACCCAA | 10.6 upbm affinity estimate (log intensity, higher = more binding, comparable within an allelic series) | 10.6 upbm affinity estimate (log intensity, higher = more binding, comparable within an allelic series)
CACTTACG | 12.7 upbm affinity estimate (log intensity, higher = more binding, comparable within an allelic series) | 12.8 upbm affinity estimate (log intensity, higher = more binding, comparable within an allelic series)
CCAGACCA | 10.6 upbm affinity estimate (log intensity, higher = more binding, comparable within an allelic series) | 10.5 upbm affinity estimate (log intensity, higher = more binding, comparable within an allelic series)
GGTGGTAC | 10.5 upbm affinity estimate (log intensity, higher = more binding, comparable within an allelic series) | 10.6 upbm affinity estimate (log intensity, higher = more binding, comparable within an allelic series)
ACCACTTC | 12.8 upbm affinity estimate (log intensity, higher = more binding, comparable within an allelic series) | 12.8 upbm affinity estimate (log intensity, higher = more binding, comparable within an allelic series)
AGGTTGTG | 10.7 upbm affinity estimate (log intensity, higher = more binding, comparable within an allelic series) | 10.7 upbm affinity estimate (log intensity, higher = more binding, comparable within an allelic series)
AACGTGGC | 10.5 upbm affinity estimate (log intensity, higher = more binding, comparable within an allelic series) | 10.5 upbm affinity estimate (log intensity, higher = more binding, comparable within an allelic series)

— article PMC11006913
